aSyn 5UTR inh: MLPCN primary screen, SNCA 5' untranslated region; alpha-synuclein 5'UTR reporter, inhibitor activity; inhibition, % (tested at 7.5 µM); 0.82% of 300,000 active; AID 1813; in the data active = inhibition above about 60%;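 also: H4 neuroglioblastoma cells stably carrying SNCA 5'UTR luciferase fusion; 0% = DMSO wells and 100% = positive control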
Ba/F3 V617F tox: loss of viability in JAK2V617F-driven Ba/F3 cells | Ba/F3 EpoR-JAK2V617F viability, ATP luminescence | inhibition, % at 5.6 µM | 1.1% of 220,000 active;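 active = inhibition above the campaign mean plus 3 SD over all tested compounds, cut at about 24% in these data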;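 also: cytokine-independent growth of Ba/F3 cells driven by EpoR plus mutant JAK2; 0% = DMSO-treated cells and 100% = JAK inhibitor I control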
IEC-6 cytotox: counter-screen for KLF5 inhibitors: cytotoxicity in IEC-6 cells. inhibition, % at 5 µM. AID 1825. 0.78% of 290,000 active. IEC-6 cytotoxicity, luminescence viability; in the data active = inhibition above about 22%;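 also: 0% = plate median of test compound wells and 100% = cytotoxic reference compound wells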
KLF5 inh: inhibitors of KLF5 expression | DLD-1 KLF5 promoter-luciferase reporter, luminescence | inhibition, % at 5 µM | 0.23% of 290,000 active | AID 1700;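 active = inhibition above a per-plate limit of that plate's mean compound inhibition plus 3 SD, cut at about 60% in these data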;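 also: 0% = DMSO wells and 100% = LY294002 at 200 µM; higher means less KLF5 promoter-driven luciferase light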
BaF3 parental: parental Ba/F3 viability inhibition as JAK2V617F counter-screen; CellTiter-Glo ATP luminescence; inhibition, % at 5.6 µM; 1.1% of 220,000 active;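 active = inhibition above a per-campaign cutoff, the mean inhibition of all tested compounds plus 3 SD, cut at about 27% in these data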;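 also: 0% = DMSO wells and 100% = JAK Inhibitor I control wells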
APP transl inh: APP translation inhibition; inhibition, % at 2 µM; SH-SY5Y APP 5'UTR-luciferase reporter, luminescence; 0.82% of 190,000 active; AID 1285;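 active = inhibition above a set limit, derived from the sample mean plus 3 SD, cut at about 45% in these data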
* = called active by the depositor; . = not tested or not shown. In the library only some 2.1% were active in any assay of this set; here they are far more common.

SMILES	aSyn 5UTR inh	Ba/F3 V617F tox	IEC-6 cytotox	KLF5 inh	BaF3 parental	APP transl inh
Cc1ccc(C(=O)N/N=C/c2ccc([N+](=O)[O-])s2)cc1	108*	-1	-1	-34	1	70*
NS(=O)(=O)c1ccc(N2CCN(CCOc3ccc(Cl)cc3)CC2)nc1	10	.	4	-3	.	.
Cn1c(=O)c2c(nc(NCc3cccnc3)n2Cc2ccc(Cl)cc2)n(C)c1=O	22	50*	23*	2	52*	-1
CC(C)(C)NC(=O)CSc1nnc(NC(=O)c2ccccc2Cl)s1	-10	-4	7	-30	0	46*
COc1ccc(S(=O)(=O)N2CCCC2CNC(=O)C(=O)Nc2ccc(C)cc2)cc1 (configuration not stated)	14	.	.	.	.	.
O=C(O)c1ccccc1C(=O)N1CC=C(c2ccccc2)CC1	-12	16	-2	-35	38*	4
Nc1ccn([C@@H]2O[C@H](CO)[C@@H](O)C2O)c(=O)n1 (some centres not stated)	72*	75*	93*	29	72*	.
Cc1ccc(-c2csc(Nc3ccccn3)n2)cc1	-27	.	2	-9	.	.
CC1CCC/C(=N/Nc2ccc([N+](=O)[O-])cc2[N+](=O)[O-])C1 (configuration not stated)	7	0	-2	-30	6	79*
Cc1ccc(N2CC(C(=O)Nc3nnc(SCCN4CCOCC4)s3)CC2=O)cc1 (configuration not stated)	-15	.	-3	-52	.	.
O=C(Nc1ccc(N2CCCC2)cc1)c1ccc(Br)o1	-33	3	2	-77	3	-57
CCc1ccc(C(=O)C[n+]2cccc3cc(OC)ccc32)cc1	-12	.	4	10	.	.
O=C(O)c1cc(OCc2ccccc2)cc(OCc2ccccc2)c1	1	.	-2	-18	.	.
Cc1ccc(S(=O)(=O)Nc2ccccc2N(C)S(=O)(=O)c2ccc(C)cc2)cc1	9	.	.	.	.	.
Oc1[nH]c2c(Cl)cc(Cl)cc2c1N=NC(=S)NCC1CCCO1 (configuration not stated)	79*	6	7	-10	7	37
COc1ccc(NC(=O)CN(C)C(=O)c2ccc3c(c2)OCCO3)cc1	-7	.	.	.	.	.
O=C(O)CCSc1nnc(-c2ccc3c(c2)OCO3)o1	67*	-2	6	2	3	19
CCCCCCOc1ccc(OC(=O)c2ccncc2)cc1	-38	44*	13	-29	32*	-3
O=C(Nc1ccc2oc(-c3ccncc3)nc2c1)c1ccccc1	-17	-3	-2	-32	0	-1
COc1cccc(/C=N/NC(=O)c2ccc(-c3ccccc3)cc2)c1O	76*	-3	3	23	2	18
Cc1nc(Nc2cnc(/C=C/c3cc(C(=O)Nc4cccc(C(F)(F)F)c4)ccc3C)cn2)cc(N2CCNCC2)n1	81*	.	0	-5	.	.
CCOc1ccc(OCCC(=O)OCC(=O)Nc2cc(OCC)c(N3CCOCC3)cc2OCC)cc1	4	.	.	.	.	.
Cc1cccc(NC(=O)C2C3CCC4C(CCC32)C4(Cl)Cl)c1 (configuration not stated)	-19	-2	4	-8	1	-7
CCCCc1ccc(-c2nc(-c3ccncc3)no2)cc1	91*	-2	0	-84	3	-176
C=CCN(c1ccccc1OC)S(=O)(=O)c1ccc(Cl)c(C(=O)Nc2ccc(N3CCOCC3)cc2)c1	89*	15	-4	-4	10	17
SMILES	aSyn 5UTR inh	Ba/F3 V617F tox	IEC-6 cytotox	KLF5 inh	BaF3 parental	APP transl inh
CCC/C(O)=C1\C(=O)CC(C)(C)CC1=Nc1ccc(OC)cc1OC	12	8	14	6	7	86*
O=C(Nc1cc2ccccc2oc1=O)c1ccccc1	74*	2	-2	-128	3	-131
Cc1cccc(NS(=O)(=O)c2ccc3c(c2)NC(=O)CO3)c1C	-6	.	2	-6	.	.
CC(=O)Cn1ncc(Br)c(Br)c1=O	-87	5	102*	-33	-3	97*
COc1cc(-c2onc3ccc(Br)cc23)cc(OC)c1OC	66*	69*	2	-13	79*	73*
CS(=O)(=O)c1nc(-c2ccc(Br)cc2)cc(-c2ccccc2)c1C#N	-3	1	-1	-30	5	2
C/C(=N\Nc1nc(-c2ccccn2)nc2ccccc12)c1ccc(F)cc1	75*	0	3	7	0	.

Screening data: PubChem BioAssay, several laboratories
